Test results reported in PubChem BioAssay (Tox21).
Results filed as inconclusive are left out. The source made the active and inactive calls. Unless noted, the call rests on the fitted dose curve; in most records, active means well fitted curve in the direction sought with a large enough effect in the repeat runs; inconclusive means weak or mixed curves; inactive means no such curve, though single readings can be large; an effect the other way counts as inactive or inconclusive.

Tests used:
[1] = qHTS assay to identify small molecule agonists of the RXR signaling pathway - cell viability counter screen (AID 1159529);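 further: HEK 293T cells carrying an RXR-alpha UAS beta-lactamase reporter; series mostly up to about 77 µM; nearly all actives have a fitted effect of over 50% in size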
Method in brief: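 Counter screen: CellTiter-Glo luminescence. Cells: RXR-alpha-UAS-bla HEK 293T. Medium: 2% charcoal-stripped FBS. Treatment: 16 h, 37 C. Reagent incubation: 30 min, RT.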

[2] = qHTS assay to identify small molecule antagonists of the retinoid acid receptor (RAR) signaling pathway - cell viability counter screen (AID 1159551); further: nearly all actives have a fitted effect of over 35% in size
Method in brief: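 Following overnight attachment, C3RL4 reporter cells received DMSO-dissolved compounds and then retinol (1 uM final). Six hours later at 37 C, ATP content was measured by CellTiter-Glo luminescence.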

[3] = qHTS assay to identify small molecule antagonists of the retinoic acid receptor (RAR) signaling pathway (AID 1159552; further: nearly all actives have a fitted effect of over 50% in size)
Method in brief: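 Antagonism of retinol-induced RARE reporter activity was measured in C3RL4 cells. Exposure to compounds and 1 uM final retinol lasted 6 hr at 37 C, with luminescence as endpoint.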

[4] = qHTS assay to identify small molecule agonists of the retinoic acid receptor (RAR) signaling pathway (AID 1159553)
Method in brief: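 Cell line C3RL4, RARE luciferase reporter. Treatment: compounds in DMSO, 6 hr, 37 C, 5% CO2, after overnight plating. Detection: luminescence, 30 min RT after reagent.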

[5] = qHTS assay to identify small molecule antagonists of the estrogen related receptor (ERR) signaling pathway from Tox21 library - cell viability counter screen (AID 1224834); further: nearly all actives have a fitted effect of over 30% in size
Method in brief: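 Viability readout (CellTiter-Fluor fluorescence, 30 min at 37 C) multiplexed with the ERR assay; cells treated 17.5 h at 37 C with compounds delivered in DMSO.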

[6] = target: Luciferin 4-monooxygenase (Photinus pyralis) (UniProt P08659); assay: qHTS assay to identify small molecule inhibitors of firefly luciferase (AID 1224835); further: series mostly up to about 120 µM; nearly all actives have a fitted effect of over 25% in size
Method in brief: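 Inhibition of purified Photinus luciferase is measured by luminescence. Substrate levels (D-luciferin, ATP) sit at their KM values. Each compound is tested in a concentration series.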

[7] = qHTS assay to identify small molecule agonists of the constitutive androstane receptor (CAR) signaling pathway - cell viability counter screen (AID 1224836); further: series mostly up to about 92 µM; nearly all actives have a fitted effect of over 45% in size
Method in brief: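 Double-stable HepG2 hepatoma cells (hCAR plus CYP2B6-2.2kb) are treated for 23 h at 37 C with test compounds in 15-point concentration series. PK11195 at 0.75 uM final is co-added. Cell viability is quantified by CellTiter-Fluor.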

[8] = qHTS assay to identify small molecule antagonists of the constitutive androstane receptor (CAR) signaling pathway - cell viability counter screen (AID 1224837); further: series mostly up to about 92 µM; nearly all actives have a fitted effect of over 45% in size
Method in brief: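 Fluorescence from CellTiter-Fluor served as the viability signal. Human hepatoma HepG2 cells stably bearing hCAR and CYP2B6-2.2kb received compound plus CITCO (50 nM final) for 23 hr.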

[9] = target: Nuclear receptor subfamily 1 group I member 3 (Homo sapiens) (UniProt Q14994); assay: qHTS assay to identify small molecule antagonists of the constitutive androstane receptor (CAR) signaling pathway (AID 1224838);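 further: HepG2 cells stably expressing hCAR with CYP2B6 luciferase reporter stimulated by CITCO; nearly all actives have a fitted effect of over 40% in size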; further: potency means the concentration at half of the fitted maximal effect
Method in brief: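 Quantitative HTS in double-stable HepG2-CYP2B6-hCAR cells. After 4 h plating, cells get compound (15 concentrations) and CITCO at 50 nM final, incubate 24 h at 37 C, then ONE-Glo luminescence is read.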

[10] = target: Nuclear receptor subfamily 1 group I member 3 (Homo sapiens) (UniProt Q14994); assay: qHTS assay to identify small molecule agonists of the constitutive androstane receptor (CAR) signaling pathway (AID 1224839);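 further: HepG2 cells stably carrying human CAR and a CYP2B6 luciferase reporter; series mostly up to about 92 µM; nearly all actives have a fitted effect of over 15% in size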
Method in brief: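 Readout: firefly luciferase luminescence via ONE-Glo. System: HepG2 double-stable for hCAR and CYP2B6-2.2kb. Conditions: 15-point compound titration, PK11195 at 0.75 uM final, 24 h incubation.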

[11] = qHTS assay to identify small molecule antagonists of the estrogen related receptor signaling pathway with the pleiotropic PPARgamma coactivator (PGC) from Tox21 10K library - cell viability counter screen (AID 1224840; active means well fitted cell-killing curve with a large enough effect in the repeat runs, not every such curve was filed as active; further: nearly all actives have a fitted effect of over 40% in size)
Method in brief: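 Compounds in DMSO, alongside positive and negative controls, were pinned onto PGC/ERR cells (2,000 per well). Exposure lasted 17.5 hours at 37 C, followed by a 30-minute CellTiter-Fluor incubation and fluorescence reading.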

[12] = qHTS assay to identify small molecule agonists of the hypoxia (HIF-1) signaling pathway - cell viability counter screen (AID 1224844; calls by dose curve; further: nearly all actives have a fitted effect of over 50% in size)
Method in brief: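 Luminescent ATP content (CellTiter-Glo, 30 min, room temperature) served as the viability measure in HRE-bla ME-180 cells exposed to compounds for 17 hrs in low-serum medium (0.5% dialyzed FBS).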

[13] = qHTS assay to identify small molecule agonists of H2AX (AID 1224845; active means well fitted activation curve with a large enough effect in the signal ratio in the repeat runs, not every such curve was filed as active; the % refers to the signal ratio)
Method in brief: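 Phospho-H2AX Ser139 measured by HTRF (ex 320 nm; em 665 and 620 nm) after 24 hr antibody incubation. Compounds, 15 concentrations, 0.76% DMSO, were applied to CHO-K1 cells for 3hr at 37C before lysis.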

[14] = qHTS assay to identify small molecule agonists of the hypoxia (HIF-1) signaling pathway (AID 1224846; active means well fitted activation curve with a large enough effect in the signal ratio in the repeat runs, not every such curve was filed as active; the % refers to the signal ratio)
Method in brief: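 Measured by blue/green FRET after loading CCF4-AM: beta-lactamase expressed from a hypoxia response element in ME-180 cells. Test agents were delivered in DMSO and left 17 hrs; cells had been plated 5 hrs earlier in low-serum (0.5% dialyzed FBS) medium.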

[15] = qHTS assay to identify small molecule agonists of H2AX - cell viability counter screen (AID 1224847; calls by dose curve;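 further: wild-type CHO-K1 cells; top concentration of the series differs between compounds; nearly all actives have a fitted effect of over 30% in size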)
Method in brief: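 For this counter screen, overnight-attached CHO-K1 cells received test compounds (15 concentrations, 0.76% DMSO final); 3 hr later at 37C, CellTiter-Glo reagent was added and luminescence recorded after 30 min at room temperature.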

[16] = qHTS RealTime-Glo MT Cell Viability Assay in HepG2 cells - 24 hour (AID 1224867); further: nearly all actives have a fitted effect of over 50% in size
Method in brief: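 Viability was tracked continuously by NanoLuc luminescence from prosubstrate reduced by living HepG2 cells, at successive time points over 40 h of compound exposure. Cells with reagent were preincubated 5 h at 37 °C before compound addition.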

[17] = target: Thyrotropin receptor (Homo sapiens) (UniProt P16473); assay: qHTS assay to identify small molecule agonists of the thyroid stimulating hormone receptor (TSHR) signaling pathway (AID 1224843; calls by dose curve; further: nearly all actives have a fitted effect of over 45% in size)
Method in brief: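 HEK293 cells stably bearing the thyrotropin receptor were plated at 800 cells/well and challenged with compound (30 min, RT). Accumulated cAMP was quantified via cAMP-d2 competing for cryptate-tagged antibody.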
On the % scale 0 is the no-effect control and ±100 the full control effect.

Nuclear receptor subfamily 1 group I member 3 (Homo sapiens), sequence (Q14994 whole entry, looked up): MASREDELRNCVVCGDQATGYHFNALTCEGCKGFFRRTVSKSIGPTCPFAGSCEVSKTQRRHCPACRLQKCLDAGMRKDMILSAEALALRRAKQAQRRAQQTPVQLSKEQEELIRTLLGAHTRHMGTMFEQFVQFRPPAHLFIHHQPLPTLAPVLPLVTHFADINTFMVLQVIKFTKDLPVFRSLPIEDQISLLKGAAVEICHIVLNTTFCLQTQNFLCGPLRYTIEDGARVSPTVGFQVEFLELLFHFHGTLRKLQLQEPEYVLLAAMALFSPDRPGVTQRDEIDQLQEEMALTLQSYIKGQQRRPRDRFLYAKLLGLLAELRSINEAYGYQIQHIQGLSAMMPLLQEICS
Luciferin 4-monooxygenase (Photinus pyralis), sequence (P08659 whole entry, looked up): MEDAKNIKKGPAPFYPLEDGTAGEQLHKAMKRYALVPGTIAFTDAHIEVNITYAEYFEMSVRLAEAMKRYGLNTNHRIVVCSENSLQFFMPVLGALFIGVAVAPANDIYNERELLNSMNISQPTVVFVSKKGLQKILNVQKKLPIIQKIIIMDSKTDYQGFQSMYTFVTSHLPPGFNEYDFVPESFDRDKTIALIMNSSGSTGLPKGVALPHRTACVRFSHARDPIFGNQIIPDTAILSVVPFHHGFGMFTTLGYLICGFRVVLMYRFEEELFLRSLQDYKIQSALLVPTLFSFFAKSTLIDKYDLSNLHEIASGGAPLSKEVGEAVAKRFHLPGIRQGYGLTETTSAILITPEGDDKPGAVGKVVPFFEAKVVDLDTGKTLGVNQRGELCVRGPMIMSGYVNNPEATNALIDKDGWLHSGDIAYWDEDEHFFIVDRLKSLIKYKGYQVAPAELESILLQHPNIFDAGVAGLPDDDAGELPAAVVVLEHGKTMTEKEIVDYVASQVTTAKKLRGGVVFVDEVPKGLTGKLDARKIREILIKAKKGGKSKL
Thyrotropin receptor (Homo sapiens), sequence (P16473 whole entry, looked up): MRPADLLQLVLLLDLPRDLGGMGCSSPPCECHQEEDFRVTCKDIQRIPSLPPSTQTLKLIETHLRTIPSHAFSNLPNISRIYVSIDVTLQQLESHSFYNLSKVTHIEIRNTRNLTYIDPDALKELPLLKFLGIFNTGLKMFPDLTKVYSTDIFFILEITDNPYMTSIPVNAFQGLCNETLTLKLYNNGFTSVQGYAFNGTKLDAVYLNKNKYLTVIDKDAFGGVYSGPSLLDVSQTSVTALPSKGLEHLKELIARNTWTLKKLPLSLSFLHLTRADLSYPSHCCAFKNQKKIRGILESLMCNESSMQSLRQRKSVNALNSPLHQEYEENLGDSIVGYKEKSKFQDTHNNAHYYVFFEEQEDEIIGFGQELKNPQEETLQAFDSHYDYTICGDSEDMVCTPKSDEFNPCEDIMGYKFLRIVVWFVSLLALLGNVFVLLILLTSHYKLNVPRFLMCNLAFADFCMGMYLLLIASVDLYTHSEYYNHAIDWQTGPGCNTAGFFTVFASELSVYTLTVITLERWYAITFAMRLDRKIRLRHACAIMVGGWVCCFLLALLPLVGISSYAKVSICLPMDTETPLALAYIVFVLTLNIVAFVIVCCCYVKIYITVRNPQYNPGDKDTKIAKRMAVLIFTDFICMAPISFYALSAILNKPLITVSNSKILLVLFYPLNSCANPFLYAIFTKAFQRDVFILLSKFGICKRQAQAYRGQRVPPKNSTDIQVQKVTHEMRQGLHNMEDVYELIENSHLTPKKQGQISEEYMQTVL

CCOC(CN1CCN(CC(C)C(=O)c2ccccc2)CC1)c1ccccc1 (configuration not stated)
inactive: activity change, negative = cytotoxicity [1] -11.3% [at 15.8 µM] | activity change, negative = cytotoxicity [2] 3.44% [at 19 µM] | activity, negative = inhibition [3] 1.21% [at 19 µM] | Potency [4] | viability change, negative = cytotoxic [5] -3.03% [at 19 µM] | activity change, negative = inhibition [6] -1.09% [at 23.6 µM] | viability change, negative = cytotoxic [7] 0.779% [at 19 µM] | activity change, negative = cytotoxicity [8] 3.98% [at 19 µM] | activity, negative = inhibition [9] -25.3% [at 19 µM] | activation [10] -1.5% [at 19 µM] | viability change, negative = cytotoxic [11] -2.82% [at 19 µM] | activity change, negative = cytotoxicity [12] 0.0048% [at 15.8 µM] | activation (H2AX phosphorylation) [13] -1.86% [at 31.6 µM] | activation [14] 1.68% [at 15.8 µM] | activity change, negative = cytotoxicity [15] -1.65% [at 31.6 µM] | activity change, negative = cytotoxicity [16] -0.414% [at 15.8 µM]

CCNC(=O)NCc1cccc(Cl)c1
inactive: outcome [1] | outcome [2] | outcome [3] | Potency [4] | outcome [5] | Potency [6] | outcome [7] | outcome [8] | Potency [9] | Potency [10] | outcome [17] | outcome [12] | outcome [13] | outcome [14] | outcome [15] | outcome [16]

COC(=O)CCCCC(CCSS/C(CCO)=C(\C)N(C=O)Cc1cnc(C)nc1N)SC(C)=O (configuration not stated)
inactive: outcome [1] | outcome [2] | outcome [3] | Potency [4] | outcome [5] | Potency [6] | outcome [7] | outcome [8] | Potency [9] | Potency [10] | outcome [11] | outcome [12] | outcome [13] | outcome [14] | outcome [15] | outcome [16]

CN(C)CCN(C)CCO
inactive: outcome [1] | outcome [2] | outcome [3] | Potency [4] | outcome [5] | Potency [6] | outcome [7] | outcome [8] | Potency [9] | Potency [10] | outcome [11] | outcome [12] | outcome [13] | outcome [14] | outcome [16]

CSc1cnccn1
inactive: outcome [1] | outcome [2] | outcome [3] | Potency [4] | outcome [5] | Potency [6] | outcome [7] | outcome [8] | Potency [9] | Potency [10] | outcome [17] | outcome [12] | outcome [13] | outcome [14] | outcome [15] | outcome [16]

CCCC(=O)OC/C=C(\C)CCC=C(C)C
inactive: outcome [1] | outcome [2] | outcome [3] | Potency [4] | outcome [5] | Potency [6] | outcome [7] | outcome [8] | Potency [9] | Potency [10] | outcome [17] | outcome [12] | outcome [13] | outcome [14] | outcome [15] | outcome [16]

OC1OCCOC1O (configuration not stated)
inactive: outcome [1] | outcome [2] | outcome [3] | Potency [4] | outcome [5] | Potency [6] | outcome [7] | outcome [8] | Potency [9] | Potency [10] | outcome [17] | outcome [12] | outcome [13] | outcome [14] | outcome [15] | outcome [16]

NCCOCCN
inactive: outcome [1] | outcome [2] | outcome [3] | Potency [4] | outcome [5] | Potency [6] | outcome [7] | outcome [8] | Potency [9] | Potency [10] | outcome [11] | outcome [12] | outcome [13] | outcome [14] | outcome [15] | outcome [16]

C=C(C)c1cccc(C(C)(C)N=C=O)c1
active: Potency [9] 7.7 µM
inactive: outcome [1] | outcome [2] | outcome [3] | Potency [4] | outcome [5] | Potency [6] | outcome [7] | outcome [8] | Potency [10] | outcome [11] | outcome [17] | outcome [13] | outcome [14] | outcome [16]

CC(C)CO
inactive: outcome [1] | outcome [2] | outcome [3] | Potency [4] | outcome [5] | Potency [6] | outcome [7] | outcome [8] | Potency [9] | Potency [10] | outcome [11] | outcome [12] | outcome [13] | outcome [14] | outcome [16]

Cc1c(Cl)cccc1Cl
inactive: outcome [1] | outcome [2] | outcome [3] | Potency [4] | outcome [5] | Potency [6] | outcome [7] | outcome [8] | Potency [9] | Potency [10] | outcome [11] | outcome [13] | outcome [14] | outcome [15] | outcome [16]

CC(C)OC(=O)OCOP(=O)(CO[C@H](C)Cn1cnc2c(N)ncnc21)OCOC(=O)OC(C)C
active: Potency [9] 2.37 µM
inactive: outcome [1] | outcome [2] | outcome [3] | Potency [4] | outcome [5] | Potency [6] | outcome [7] | outcome [8] | Potency [10] | outcome [11] | outcome [17] | outcome [14] | outcome [15] | outcome [16]

CN(C)C(C)(C)CO
inactive: outcome [1] | outcome [2] | outcome [3] | Potency [4] | outcome [5] | Potency [6] | outcome [7] | outcome [8] | Potency [9] | Potency [10] | outcome [11] | outcome [13] | outcome [14] | outcome [15] | outcome [16]

CC(S)C(C)S (configuration not stated)
inactive: outcome [1] | outcome [2] | outcome [3] | Potency [4] | outcome [5] | Potency [6] | outcome [7] | outcome [8] | Potency [9] | Potency [10] | outcome [11] | outcome [13] | outcome [14] | outcome [15] | outcome [16]

CN(C)CCOC(=O)C(c1ccccc1)C1(O)CCCC1 (configuration not stated)
inactive: outcome [1] | outcome [2] | outcome [3] | Potency [4] | outcome [5] | Potency [6] | outcome [7] | outcome [8] | Potency [9] | Potency [10] | outcome [11] | outcome [17] | outcome [13] | outcome [15] | outcome [16]
